Assay outcomes as filed in PubChem.
This is a sample that favours compounds with a hit; in the whole collection about 19% have one here.
IL-1B inflam inh: inhibitors of inflammasome signaling (IL-1 beta secretion); THP-1 LPS/ATP IL-1B secretion, AlphaLISA, 16 h; hits give low values; activity change, % at 57.5 µM; actives 4.7% (n = 360,000); in the data active means activity change below about -50%; inconclusive means mostly about -30% to -49%
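Secreted IL-1B measured by AlphaLISA bead assay after 16 h compound exposure of THP-1 cells; compounds (final up to 57.5 uM) added 1 h before LPS (250 ng/mL) and ATP (1.25 mM) stimulation; lower signal means less secretion.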
TDP1 cell CPT: DT40-hTDP1 cell growth loss with CPT | chicken DT40 Tdp1-/-;hTDP1 cells + 20 nM CPT, ATP luminescence, 48 h | Potency, µM (highest dose often 46.2 µM), inactives show at the highest dose activity change, negative = growth inhibition, actives largely listed as inhibitors | actives 12% (n = 420,000) | AID 686979; further: potency means the concentration at half of the fitted maximal effect; nearly all actives have a fitted effect of over 55% in size
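Chicken DT40 Tdp1-/- cells stably complemented with human TDP1 were seeded at 400 cells/well in medium containing 20 nM camptothecin, exposed to pin-transferred compounds, and grown at 37 °C for at least 48 hr. Viability was read as ATP luminescence.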
HT1080 IDH1KD tx: toxicity to HT-1080 IDH1 knockdown cells (counter line) | HT-1080 IDH1 knockdown viability, ATP luminescence, 48 h | Potency, µM (doses to about 46.1 µM), for inactives: at the highest dose activity, negative = toxicity, hits mostly cytotoxic | actives 2% (n = 360,000) | AID 686971;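 further: potency means the concentration at half of the fitted maximal effect; 0% = DMSO wells and -100% = cell-free medium wells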
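Assay cells: HT-1080 with IDH1 knockdown, 750 per well, RPMI/5% FBS. Exposure: 48 h at 37 °C following 2 h pre-incubation. Read: CellTiter-Glo luminescence; fitted concentration-response, curve class assigned.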
DT40 TDP1 no CPT: qHTS for Inhibitors of human tyrosyl-DNA phosphodiesterase 1 (TDP1): qHTS in cells in absence of CPT; Potency, µM (top dose mostly 46.2 µM), for the others: top-dose activity change, negative = growth inhibition, hits mostly inhibitors; actives 15% (n = 420,000); DT40 Tdp1-/- hTDP1 cells, no CPT, ATP luminescence, 48 h; further: potency means the concentration at half of the fitted maximal effect; nearly all actives have a fitted effect of over 55% in size
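Compound effects on proliferation are scored in DT40 Tdp1-/-;hTDP1 cells in the absence of CPT. ATP levels (CellTiter-Glo luminescence) are recorded after a ≥48 hr, 37 °C incubation.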
HT1080-NT tox: kills 2HG-producing HT-1080-NT fibrosarcoma cells. HT-1080-NT fibrosarcoma viability, CellTiter-Glo ATP luminescence, 48 h. Potency, µM (highest dose often 46.1 µM), for inactives: at the top dose activity, negative = less viability, usual class: cytotoxic. actives 1.6% (n = 360,000);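 further: NT is the 2HG producing partner of a matched IDH1 knockdown line; potency means the concentration at half of the fitted maximal effect; 0% = DMSO-treated cells and -100% = media-only wells without cells; nearly all actives have a fitted effect of over 55% in size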
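Fibrosarcoma NT cells, 750 per well in 5% FBS RPMI, were exposed to compound for 48 hours. Viability: CellTiter-Glo luminescence.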
The depositor's hits bear a star; ? = inconclusive; · = not tested or not shown. Unless noted, the call rests on the fitted dose curve; in most records, active means well fitted curve in the direction sought with a large enough effect; inconclusive means small, poorly fitted or top-dose-only effect, or another doubt; inactive means no such curve, though single readings can be large; an effect the other way counts as inactive or inconclusive. Unless noted, on the % scale 0 is the no-effect control and ±100 the full control effect.

SMILES | IL-1B inflam inh | TDP1 cell CPT | HT1080 IDH1KD tx | DT40 TDP1 no CPT | HT1080-NT tox
CCC1CCCCN1CCCNC(=O)c1cc2c(=O)oc3ccc(C)cc3c2s1 (stereo not drawn) | ? | ? | -8% | ? | -8%
Cc1ccc(NC(=O)Cn2cnc3sc(C(=O)NCc4ccco4)c(C)c3c2=O)cc1Cl | -3 | ? | ? | ? | ?
COC(=O)[C@@]12C[C@@H](CC(=O)NCc3cccc(C(F)(F)F)c3)C(=O)N(CCc3ccc(OC)c(OC)c3)C1=CCC(C)(C)C2 | ? | 9.2µM* | ? | 12µM* | ?
O=C(Cc1ccccc1)NC1CC(=O)N(c2ccc3c(c2)OCCO3)C1 (stereo not drawn) | · | -4% | · | 5% | ·
N#Cc1cccc(C=C(C(=O)c2ccccc2)c2ccccc2)c1 | · | 12µM* | ? | 19µM* | 26µM*
CSCCC(C(=O)Nc1c(C)cccc1C)n1c(COc2ccc(C)cc2)nc2ccccc21 (stereo not drawn) | -58* | 12µM* | ? | 9.2µM* | -29%
CCCOC1CCCN(C(=O)CCc2nnc(-c3ccc4c(c3)OCO4)o2)C1 (stereo not drawn) | 0 | -29% | -1% | -9% | -1%
O=C(CN1CCCCCC1)Nc1ccccc1C(=O)Nc1ccccc1 | -9 | ? | -9% | ? | -9%
CCOc1ccc(NC(=O)CSc2nnc(-c3ccccc3Cl)n2Cc2ccco2)cc1 | -2 | 21µM* | ? | 18µM* | ?
CC1=CC(C)(C)NC(=S)N1c1cccc(Cl)c1 | 19 | ? | 0% | ? | -2%
COc1cc(O)c2c(c1)OC(c1ccc(O)cc1)CC2=O (stereo not drawn) | -15 | ? | 23% | 16µM* | 30%
NS(=O)(=O)c1cccc(NC(=O)CSc2nc3nc(-c4cccs4)cc(C(F)(F)F)c3c(=O)[nH]2)c1 | -9 | -10% | -18% | 23% | -22%
CC(NC(=O)c1cccs1)c1ccccc1 (stereo not drawn) | -10 | -4% | -3% | 4% | 4%
COc1ccc([N+](=O)[O-])cc1NC(=O)C(C)Sc1nc(-c2ccccc2)cs1 (stereo not drawn) | 10 | 18µM* | -2% | ? | 0%
O=C1[C@H]2[C@@H](c3ccc(F)cc3)N3C(=O)N(c4cccc(Cl)c4)C(=O)[C@@]3(Cc3ccccc3)[C@H]2C(=O)N1C1CCCCC1 | -50* | ? | -3% | ? | -19%
CC(C)CC(COCc1cccc(C(F)(F)F)c1)N1CCN(C(=O)c2cccc(C(F)(F)F)c2)CCC1=O (stereo not drawn) | -67* | 16µM* | -6% | 23µM* | -9%
O=C(NCCCc1ccccc1)c1ccc(F)cc1 | -16 | 1% | 0% | -16% | -4%
Cc1cc(C(=O)CN2C(=O)NC(C)(CC(C)C)C2=O)c(C)n1-c1ccc2c(c1)OCO2 (stereo not drawn) | -25 | ? | -3% | 23µM* | -3%
COc1ccc(-c2c(C#N)c(SCC(=O)Nc3ccccc3)nc3c2CCCC3)cc1 | -9 | 26µM* | -13% | ? | 11%
CCOC(=O)c1ccc(NC(=O)Cn2c(-c3nonc3N)nc3ccccc32)cc1 | -8 | 16µM* | 0% | ? | -3%
CCN(CC(=O)NCc1ccc(Cl)cc1)C(=O)CSc1ccccc1F | 10 | -28% | 0% | ? | -4%
COc1cc(C2C3=C(CC(C)(C)CC3=O)NC3=C2C(=O)c2ccccc23)ccc1O (stereo not drawn) | 5 | -8% | -22% | -25% | -24%
COc1ccc(-n2c(=O)c3c4c(sc3n(CC(=O)Nc3cc(C)[nH]n3)c2=O)CCCC4)c(OC)c1 | -17 | 7% | ? | -21% | ?
O=c1cc(-c2ccccc2Cl)oc2c(NS(=O)(=O)c3cc(Cl)cc(Cl)c3O)ccc(O)c12 | 2 | 9.2µM* | ? | 12µM* | 3.3µM*
O=C1[C@H]2[C@@H](c3ccc(F)cc3)N3C(=O)N(c4cccc(Cl)c4)C(=O)[C@@]3(Cc3ccc(Cl)cc3)[C@H]2C(=O)N1C1CCCCC1 | -23 | 16µM* | -7% | ? | -5%
COC(=O)c1ccc(CSc2ccccc2NC(=S)Nc2cccc(SC)c2)o1 | 28 | ? | ? | ? | ?
O=C(COc1cccnc1[N+](=O)[O-])N1N=C(c2ccc(Cl)cc2)CC1c1ccco1 (stereo not drawn) | -25 | ? | ? | 2.9µM* | ?
